# PubChem BioAssay AID570 (The Scripps Research Institute Molecular Screening Center, 2006)
# The whole screen tested about 65,000 compounds, of which about 45 (0.07%) were called active. The sample as a whole holds a higher share of actives than the screen did. Values without a mark were called inactive.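 The calls were made as follows: active = inhibition above the mean of compound-free control plate wells plus 3 SD (cut at about 14% in these data); inactive = the rest.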
# Molecular target: Collagenase 3 (Homo sapiens) (UniProt P45452)
# Assay: inhibition of MMP13 collagenase activity – biochemical, FRET peptide cleavage, primary screen (AID 570);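 also: 0% = DMSO wells and 100% = wells with reference MMP-13 inhibitor after basal subtraction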
# Conditions: MMP-13 fTHP FRET cleavage, Mca fluorescence; at 4 µM; hits give high values
row,Compound,inhibition
1,COc1cc2ccccc2cc1C(=O)Nc1ccc(S(=O)(=O)Nc2cc(C)on2)cc1,-1.9%
2,COc1ccc2c(c1)OC(O)(C(F)(F)C(F)F)CC2=O (stereo not drawn),4.3%
3,CCOC(=O)N1CCN(C(=O)C2CCN(S(C)(=O)=O)CC2)CC1,-0.8%
4,C=CCSc1nnc(Cn2c(=O)sc3ccccc32)n1C,-10.7%
5,CCCc1nc2c3cnn(-c4cccc(Cl)c4)c3ncn2n1,-4.1%
6,COC(=O)c1ccc(NC(=O)CSc2nnc(Cc3cccn3C)n2-c2ccc(F)cc2)cc1,-0.2%
7,COc1ccc(NC(=O)CN2CCN(S(=O)(=O)c3ccc(F)cc3)CC2)cc1Cl,-15.6%
8,CCOc1ccc(C(=O)Nc2ccncc2)cc1,3.1%
9,Cc1noc(C)c1CSc1nc2cc(S(=O)(=O)N3CCOCC3)ccc2o1,-0.9%
10,Cc1cccc(-n2c(O)c(C=Nc3ccccc3N)c(=O)[nH]c2=O)c1,-15.8%
11,CCN1C(=O)/C(=C2/Sc3ccccc3N2CCCS(=O)(=O)O)SC1=S,17.1% (active)
12,CCOC(=O)Cn1c(SC)nc2sc3c(c2c1=O)CC(C)(C)OC3,1.7%
13,O=C(Cn1c(-c2cncs2)nc2ccccc21)NC1CCCC1,-3.3%
14,CCCCCCC(=O)N(O)C1CC(=O)N(c2ccccc2)C1=O (stereo not drawn),1%
15,Cc1cccc(NC(=O)CN2CCCN(S(=O)(=O)c3ccc(Br)s3)CC2)c1,-0.8%
16,CCN1C(=O)/C(=C\N2CCN(c3cccc(Cl)c3)CC2)SC1=S,4.2%
17,CC1(C)Oc2ccc3ccc(=O)oc3c2/C(=C/NCCO)C1=O,2.5%
18,O=c1[nH]c(=O)n(Cc2ccco2)c2c1C(C(F)(F)F)(C(F)(F)F)N=C(c1ccco1)N2,-3.7%
19,O=C(CSc1nnc(-c2cccs2)n1-c1ccccc1)N1CCN(C(=O)c2ccco2)CC1,2.3%
20,CCC(C)(C)NC(=O)C(c1cccn1C)N(Cc1ccc(C)cc1)C(=O)Cn1nnc2ccccc21 (stereo not drawn),2.1%
21,O=C(CCC(=O)OCC(F)(F)C(F)F)NCc1ccccc1,1.8%
22,Cc1ccccc1CSc1nnc(-c2cccnc2)n1N,4.9%
23,COc1cccc(NC(=O)C(C)Oc2ccccc2)c1 (stereo not drawn),2.2%
24,O=C(C(NS(=O)(=O)c1cccc2nsnc12)c1ccccc1)N1CCN(c2ccccn2)CC1 (stereo not drawn),7.2%
25,CCOc1nc(-c2ccc(OC)cc2)ccc1-c1noc(-c2cc(OC)c(OC)c(OC)c2)n1,-11.5%

row,Compound,inhibition
1,CCOC(=O)n1c(SCC(=O)N(CC)CC)nc2ccccc21,-1.9%
2,O=C1C(C=NCC2CCCO2)=C(O)c2ccccc21 (stereo not drawn),3.3%
3,Cc1ccc(NC(=O)Cn2nc(C)c3ccccc3c2=O)c(C)c1,0.6%
4,COc1ncnc2c1N=C1CC(C)(C)CC(N)=C1S2,1.4%
5,Cc1ccc(-n2nc3cc(Cl)c(NC(=O)c4ccco4)cc3n2)cc1,-66.9%
6,Cc1cc(C)nc(N2C(=O)CC(Cc3ccccc3)C2=O)n1 (stereo not drawn),2.4%
7,O=C(C1CCN(S(=O)(=O)c2cccs2)CC1)N1CCCCCC1,6.3%
8,COC(=O)c1ccc(Oc2nc(NC(C)C)nc(SC)n2)cc1,0.3%
9,Cn1c(Cc2csc(N)n2)nnc1SC/C=C/c1ccccc1,6.2%
10,Cc1nc(NC(CC(C)C)C(=O)O)c2nc(C)oc2n1 (stereo not drawn),0%
11,CC(C)OC(=O)c1cc(NC(=O)C2C3CCC(O3)C2C(=O)O)cc(C(=O)OC(C)C)c1 (stereo not drawn),-25.2%
12,CCOC(=O)c1sc(=S)n(-c2cccc(OC)c2)c1N,5.8%
13,COc1ccc(Cn2nnc3c(=O)[nH]c(C4CCN(C(=O)c5ccccc5Cl)CC4)nc32)cc1,7.2%
14,CN(C(=O)C1CCOC1)c1nnc(-c2cccnc2)s1 (stereo not drawn),-4.2%
15,O=C(Nc1ccc(Cl)cn1)c1cnn2cccnc12,-1.1%
16,CCOc1ccccc1C(=O)NCc1ccco1,3.2%
17,CCC(=O)Nc1ccc2c(c1)nc(CCN1CCN(C)CC1)n2C,-0.5%
18,CCOC(=O)N1CCN(C(=O)CNC(=O)Cc2ccc(Cl)cc2)CC1,-1.6%
19,CCOC(=O)N1CCN(S(=O)(=O)c2cc(Br)cc3c2N(C(=O)C2CC2)CC3)CC1,3%
20,O=C(CSc1nnc(-c2c[nH]c3ccccc23)n1-c1ccc(F)cc1)NCc1ccco1,6.1%
21,CC12CCC(C(=O)N3CCN(c4ncccn4)CC3)(c3nc4ccccc4nc31)C2(C)C (stereo not drawn),0.1%
22,CCC(C)NC(=O)N[C@@H](CCSC)C(=O)O (stereo partly drawn),1.5%
23,O=C(OCc1ccccc1F)c1ccc2c(c1)OCCO2,-0.1%
24,Cn1c(=O)c2c(nc(Br)n2CCSc2nc3ccccc3o2)n(C)c1=O,0.1%
25,OC(COc1cccc2ccccc12)CN1CCN(c2ccccn2)CC1 (stereo not drawn),0.9%

row,Compound,inhibition
1,CC1C=CCC2C(=O)N(c3cccc(C(=O)N4CCCCCC4)c3)C(=O)C12 (stereo not drawn),4.6%
2,Cc1[nH]c2ccccc2c1C(=O)CSCC(=O)O,-0.3%
3,CCOC(=O)C1=C(C)NC(C)=C(C(=O)OCC)C1c1ccccn1,-0.7%
4,N#CCSc1nc2ccccc2c(=O)n1-c1ccccc1,-3.9%
5,N#CC(C(=O)c1ccc(S(=O)(=O)N2CCCCCC2)cc1)c1nc2ccccc2[nH]1 (stereo not drawn),-11.8%
6,CC(C)(C)c1csc(NC2=NS(=O)(=O)c3ccccc32)n1,0.2%
7,CCOC(=O)CNC(=O)CSc1nnc(-c2cccc(OC)c2)n1CC,3.6%
8,CC(NC(=O)c1ccco1)C(=O)Nc1nc(-c2ccccn2)cs1 (stereo not drawn),1.6%
9,Cc1ccc(S(=O)(=O)c2c(N)n(C)c3nc4ccccc4nc23)cc1,-244%
10,Cc1noc(COc2ccccc2OCC(O)CNC(C)(C)C)n1 (stereo not drawn),-0.8%
11,COC(CCN(C)C)(c1ccccc1)c1ccccc1,-0.2%
12,O=C(CN1C2CCC1CC(NC(=O)C1CC1)C2)NCc1ccccc1 (stereo not drawn),-1.1%
13,O=C(O)C1CCN(S(=O)(=O)N2CCOCC2)CC1,-0.5%
14,CCn1c(SCC(=O)c2ccc(Cl)s2)nnc1-c1cccs1,-2.1%
15,CC1(C)Cc2ccccc2-c2nnc(-c3cccc(O)c3)n21,-1.1%
16,CCOC(=O)N1CCC(Nc2c(NCCCN3CCN(c4ccc(OC)cc4)CC3)c(=O)c2=O)CC1,2.1%
17,COc1ccc(-c2nnn(Cc3nc(N)nc(N4CCCCC4)n3)n2)cc1,7.6%
18,Cc1ccc(S(=O)(=O)NCC(=O)OCC(=O)N2CCc3ccccc32)cc1,-2.9%
19,COc1ccc(C2=NOC(C(=O)NCc3ccco3)C2)cc1OC (stereo not drawn),1.2%
20,CCOC(=O)C1(c2ccccc2)NC(c2ccc(N(C)C)cc2)C2C(=O)N(C)C(=O)C21 (stereo not drawn),-4.8%
21,COc1ccc(CC(=O)c2ccc(O)cc2O)cc1OC,2%
22,COC(=O)c1ccc(CSc2nc3ccccc3c(=O)n2-c2cccc(OC)c2)o1,-1.5%
23,CC(C)(C)c1cc(CN2CCN(CCC#N)CC2)cc(C(C)(C)C)c1O,-0.2%
24,CCCOC(=O)c1[nH]c2c(c1C)C(=O)CC(c1cc(OC)c(OC)c(OC)c1)C2 (stereo not drawn),0.2%
25,CCC1CCCCN1C(=O)Nc1cccc(NC(=O)N2CCCCC2CC)c1 (stereo not drawn),-2.3%

row,Compound,inhibition
1,CC(=O)NC(C)(C)C1CC=C(C)/C(=N\O)C1 (stereo not drawn),4.1%
2,COc1ccc(CNC2CCCCC2)cc1,5.3%
3,CCOC(=O)C(CCOc1cccc(CC)c1)C(=O)OCC,4.3%
4,CCC(=O)Nc1cccc(NC(=O)c2cccnc2)c1,-1.1%
5,CCOC(=O)N1CCC(NC(=O)Cn2cc3c(n2)CCCCC3)CC1,3%
6,Cc1ccc(C(C)C)c(OCc2nnc(SCC(=O)Nc3nccs3)n2C)c1,-0.8%
7,COc1ccc(O)c(C(=O)c2cnc3onc(C(C)C)c3c2)c1,8.5%
8,C=CCOc1ccc(C2/C(=C(\O)c3c(C)[nH]c(C(=O)OC)c3C)C(=O)C(=O)N2CCN(C)C)cc1 (stereo not drawn),2.9%
9,CC(C)n1c(NCc2c[nH]c3ccccc23)nc2ccccc21,-5.6%
10,Cc1cc(/C=N/n2cnnc2)c(C)n1-c1ccc2ncccc2c1,-12%
11,Cc1cc(Nc2cccc(C)c2C)n2ncnc2n1,6.6%
12,CCOC(=O)[C@H]1CCC[C@@H](NS(=O)(=O)c2ccc(NC(C)=O)cc2)C1,0%
13,c1nc(COc2nsnc2N2CCOCC2)cs1,2.5%
14,COc1cccc(-n2cc3c(c2-c2ccccc2)c(=O)n(C)c(=O)n3C)c1,-1.8%
15,Cc1ccsc1CNn1cnnc1SCc1ccccc1F,9.3%
16,COc1cc(Cl)c(S(=O)(=O)n2cnc(C)c2)cc1Cl,-1%
17,O=C(NCCN1C(=O)C2C3C=CC(C3)C2C1=O)Nc1ccccn1 (stereo not drawn),7.3%
18,N#CC1=C(N)Oc2n[nH]c(CSc3ccccc3)c2C12C(=O)Nc1ccccc12 (stereo not drawn),1.5%
19,O=C(CC1Oc2ccccc2NC1=O)NCCCN1CCN(Cc2ccccc2)CC1 (stereo not drawn),-2%
20,O=C(Nc1cccc(C(=O)N2CCCC2)c1)c1ccccc1,-0.2%
21,CC1CCCC(NC(=O)CN2CCN(Cc3ccc(Cl)cc3)C2=O)C1C (stereo not drawn),-0.6%
22,O=C(O)CCSc1nnc(-c2ccccc2)n1-c1ccccc1,-3.8%
23,CC(C)c1ccc(-c2nn[nH]n2)cc1,0.3%
